# Compound activity: PubChem, several laboratories
# In the library only some 3.7% were active in any assay of this set; here they are far more common.
# TIM10 inh = growth inhibitors of TIM10 yeast strain; S. cerevisiae TIM10 strain growth, BacTiter-Glo luminescence, 24 h; inhibition, % at 10 µM; hit rate 1.4% among 330,000;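 active = inhibition of 40% or more at the single tested concentration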;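 note: wild-type TIM10 isogenic control strain grown at permissive 25 °C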
# tim10-1 inh = growth inhibitors of tim10-1 mutant yeast; S. cerevisiae tim10-1 ts strain growth, BacTiter-Glo, 24 h; inhibition, % at 20 µM; hit rate 2.2% among 330,000; AID 463190;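 active = inhibition of at least 40%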;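 note: mutant grown at 25 °C; 0% = DMSO wells with yeast and 100% = wells holding no yeast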
# tim23-1 inh = inhibits growth of tim23-1 mutant yeast; S. cerevisiae tim23-1 growth, BacTiter-Glo luminescence, 24 h; inhibition, % at 20 µM; hit rate 1.3% among 330,000; AID 463212;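 active = growth inhibition of the mutant yeast at or above 50%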;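 note: temperature-sensitive mutant grown at 25 °C; plate controls were DMSO-treated mutant yeast for no effect and medium wells lacking yeast for full effect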
# PfHsp90 yeast 2 = inhibits growth of yeast expressing Plasmodium falciparum Hsp90 | S. cerevisiae expressing PfHsp90, BacTiter-Glo ATP, 48 h; yeast lacking PDR1 and PDR3 efflux regulators | inhibition, % at 9.4 µM | hit rate 0.32% among 310,000;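 active = every replicate shows inhibition above about 80%, whatever the replicate mean, limit read from the data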;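 note: 0% = DMSO neutral controls and 100% = 20 µM radicicol positive controls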
# NLRP3 yeast inh = inhibitors of NALP3 inflammasome in yeast | inhibition, % at 10 µM | AID 2825 | Yeast reconstituted NLRP3/ASC/caspase-1, beta-gal luminescence, 24 h | hit rate 0.39% among 330,000;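 active = inhibition of 50% or more; inactive = inhibition below 50%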;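 note: plate controls were induced DMSO wells for no effect and uninduced yeast grown without galactose for full effect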
# tim10-1 confirm = tim10-1 yeast growth inhibition, confirmed. inhibition, % at 20 µM. hit rate 56% among 7,400. shares compounds with tim10-1 inh. S. cerevisiae tim10-1 ts strain growth, BacTiter-Glo, 24 h;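 active = inhibition of yeast growth at or above a set limit in either of two repeat tests at 20 µM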;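 note: tim10-1 mutant grown at permissive 25 °C to find synthetic lethal compounds; 0% = DMSO yeast wells and 100% = medium wells without yeast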
# tim10 confirm = TIM10 yeast growth inhibition, confirmed | shares compounds with TIM10 inh | S. cerevisiae tim10 strain growth, BacTiter-Glo luminescence, 24 h | inhibition, % at 10 µM | hit rate 63% among 4,600;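 active = inhibition of yeast growth at or above a set limit in either of two replicates at 10 µM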;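 note: this counterscreen used the strain with wild-type TIM10; 0% = yeast with DMSO and 100% = medium wells lacking yeast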
# tim23-1 confirm = tim23-1 yeast growth inhibition, confirmed. inhibition, % at 20 µM. S. cerevisiae tim23-1 growth, BacTiter-Glo luminescence, 24 h. hit rate 83% among 4,400. shares compounds with tim23-1 inh. AID 463218;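 active = inhibition above about 39% in either of two replicate wells at 20 µM, limit read from the data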;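 note: temperature-sensitive tim23-1 mutant grown at 25 °C; 0% = DMSO wells with yeast and 100% = medium wells without yeast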
# * hit, by the source's call; nt = no result given; + = active, no number.
SMILES,TIM10 inh,tim10-1 inh,tim23-1 inh,PfHsp90 yeast 2,NLRP3 yeast inh,tim10-1 confirm,tim10 confirm,tim23-1 confirm
CCOC(=O)c1cccc(NC(=O)CSc2nncn2-c2ccccn2)c1,-19,-2,8,8,11,nt,nt,nt
CN(C)CCn1c2c(c(SCC(=O)NCc3ccccc3)nc1=O)CCCC2,2,9,11,9,15,nt,nt,nt
Cc1cccc2c1N(CCOc1ccccc1Cl)C(=O)C2=O,27,51*,56*,27,16,19,nt,-30
COc1cc(OC)c(NC(=S)Nc2cc(Cl)cc(Cl)c2)cc1Cl,41*,54*,54*,-4,4,53*,-9,58*
CCCCCCCCNCCS(=O)(=O)NCc1ccccc1,nt,nt,nt,0,nt,nt,nt,nt
COC(=O)c1c(NC(=O)COC(=O)CNC(=O)C2CCCCC2)sc(C)c1C,12,19,15,-10,8,nt,nt,nt
CCOC(=O)Nc1sc(C)nc1-c1ccccc1,-7,-21,0,0,-7,nt,nt,nt
C(=C\c1ccc2ccccc2n1)/c1ccccc1,-2,-8,25,2,36,nt,nt,nt
COc1ccc(NC(=O)CS(=O)c2cccc(Cl)c2)cc1 (stereo unspecified),3,-13,-5,10,8,nt,nt,nt
CN1CCN(C(c2ccc(C(F)(F)F)cc2)c2cc(Cl)c3cccnc3c2O)CC1 (stereo unspecified),53*,43*,66*,nt,39,36*,26,70*
Cc1onc(-c2ccccc2Cl)c1C(=O)O/N=C(\N)c1ccccc1,55*,49*,32,1,13,63*,45*,nt
COc1ccc(CN2CCNC(=O)C2CC(=O)N(C)Cc2ccon2)c(OC)c1 (stereo unspecified),-9,4,5,-4,20,nt,nt,nt
COc1ccc(NC(=O)c2ccc([N+](=O)[O-])o2)cc1,41*,64*,59*,-3,17,45*,43*,58*
Cc1ccc2[nH]c(-c3cccc(F)c3)cc(=O)c2c1,-4,-23,-7,-1,5,nt,nt,nt
CC1=C(C(=O)Nc2ccccc2C(=O)NC2CCCCC2)SCCO1,6,30,22,-7,-9,nt,nt,nt
N/C(Cc1ccc([N+](=O)[O-])cc1)=N\OC(=O)c1ccccc1Br,88*,52*,62*,-70,20,56*,-8,88*
C/C(=N\OC(=O)Nc1ccc(Cl)cc1)c1ccc(F)c(F)c1,14,51*,57*,-15,27,54*,nt,59*
COc1ccc(NC(=O)COC(=O)CC2Sc3ccccc3NC2=O)cc1 (stereo unspecified),8,23,21,nt,0,nt,nt,nt
COc1ccccc1C/C(N)=N/OC(=O)COc1ccc2ccccc2c1,55*,48*,52*,15,18,64*,43*,77*
COc1cccc(C(=O)NC(=S)Nc2ccccc2N2CCOCC2)c1,39,44*,53*,16,18,30*,nt,46*
C=CCN1c2ccccc2C(=O)C(C)S1(=O)=O (stereo unspecified),1,-5,26,-12,nt,nt,nt,nt
CCOC(=O)/C=C/C(=O)Nc1ccc(Oc2ccccc2)cc1,33,50*,55*,nt,-4,49*,nt,66*
CCOC(=O)COc1c(C=O)cc(Br)cc1OC,65*,45*,61*,nt,8,36*,53*,75*
CC(=O)N1c2ccccc2S(=O)(=O)c2c1ccc1ccccc21,nt,nt,nt,-8,nt,nt,nt,nt
COc1ccc(N2CCN(C(=N)/C(C(C)=O)=C(\C)O)CC2)cc1,2,4,8,2,11,nt,nt,nt
SMILES,TIM10 inh,tim10-1 inh,tim23-1 inh,PfHsp90 yeast 2,NLRP3 yeast inh,tim10-1 confirm,tim10 confirm,tim23-1 confirm
CC(C)CC(NC(N)=O)C(=O)Nc1ccc(Cl)c(Cl)c1 (stereo unspecified),-1,-6,18,18,18,nt,nt,nt
Cc1ccc(-c2nc3ncccc3o2)cc1NC(=O)c1ccc([N+](=O)[O-])o1,83*,74*,84*,-31,16,82*,85*,6
CC1=CC(=O)C=C(C)C1=NOc1ccc([N+](=O)[O-])cc1,47*,62*,57*,-35,-33,65*,38*,69*
Cc1ccccc1-n1c(C)nnc1SCC(=O)NCC1CCCO1 (stereo unspecified),-5,1,4,-44,18,nt,nt,nt
O=C(NNC(=O)c1ccc([N+](=O)[O-])o1)c1ccccc1,-3,-3,8,14,26,nt,nt,nt
O=C(CCc1ccc(Oc2cc([N+](=O)[O-])cc([N+](=O)[O-])c2)cc1)NC1CCCC1,36,37,27,6,0,nt,nt,nt
NC(=O)c1cc(Cc2ccccc2)sc1NC(=O)c1ccco1,40*,50*,60*,-31,6,48*,28,73*
S=C(NNc1ccc2ccccc2c1)NC1CCCCC1,51*,49*,52*,-39,7,53*,56*,52*
CC(=O)N(C(C)=O)N1C(=O)/C(=C/c2ccc(Cl)cc2)SC1=S,57*,64*,75*,114*,-10,58*,80*,39*
COc1cccc(C(=O)O/N=C(\N)c2ccc(C)cc2)c1,72*,57*,69*,-17,35,41*,82*,71*
CC(=O)c1cccc(NC(=O)c2ccc([N+](=O)[O-])o2)c1,47*,65*,77*,-20,16,52*,46*,72*
O=C(N/N=C\c1ccc([N+](=O)[O-])o1)C1COc2ccccc2O1 (stereo unspecified),31,57*,57*,-25,16,49*,nt,42*
COc1ccc(OC)c(S(=O)(=O)n2nnc3ccccc32)c1,18,19,3,-28,3,nt,nt,nt
O=C(COc1ccccc1Br)c1ccc(O)cc1O,32,50*,66*,-16,22,40*,nt,58*
Cc1ccccc1S(=O)(=O)/N=C(/c1ccccc1)N1CCOCC1,5,-4,11,10,5,nt,nt,nt
O=c1cc(-c2ccccc2)cc(-c2ccccc2)n1O,17,47*,80*,+,5,28,nt,68*
COc1ccc(N2CCN(C(=O)Cn3cnc4c(cnn4-c4ccc(C)cc4)c3=O)CC2)cc1,-6,-12,-9,-3,12,nt,nt,nt
COC(=O)c1ccccc1NC(=S)NC(=O)c1ccc2c(c1)OCO2,62*,63*,72*,8,2,41*,45*,39*
Cc1cc(C)c2cc(C=O)c(Cl)nc2c1,51*,45*,67*,-7,17,40*,32*,78*
